TRPML1 inh: human mucolipin-1 channel inhibition; TRPML1-inducible cells, Ca2+ dye fluorescence, FDSS; active compounds read low; inhibition of EC80 agonist-evoked calcium signal; hit rate 0.02% among 390,000; activity change, negative = inhibition, % (concentration not given with the values); Q9GZU1; in the data active = activity change below about -50%; inconclusive = between about -30% and that limit;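 also: stimulus is agonist 54-4 at its EC80 concentration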
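Tet-induced TRPML1-DL cells loaded with Ca8 no-wash calcium dye were read kinetically on FDSS. Compound addition was followed by EC80 agonist 54-4 (4 uM final); inhibition was read over 110 s.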
GLP1R cytotox: cytotoxicity counter-screen for GLP-1 receptor inverse agonists. HEK293 cAMP-luciferase reporter cells, luminescence, 24 h. Potency, µM (series often up to 38.3 µM), usual class: inhibitors. hit rate 0.13% among 410,000;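 also: loss of luciferase light is scored as toxicity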
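To flag toxic compounds, the library was rerun on cells for 24 hr at 37 deg C and 5% CO2. Viability-linked luminescence was captured 12 min after adding luciferase detection reagent.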
TRHR enhancer: allosterically enhances the human TRH receptor; TRHR cells, fluo-8 calcium fluorescence, EC20 TRH enhancement; AID 493056; P34981; enhancement, % at 2 µM; hit rate 0.66% among 360,000; in the data active = enhancement above about 30%
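Enhancer read-out: after compound pinning and an initial kinetic agonist-mode read, an EC20 of TRH (10 nM final) was injected and fluo-8 calcium signal (Ex 480/Em 530) followed at 1 s/cycle for 100 cycles in TRHR-expressing cells.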
TRHR ag: activates the human TRH receptor; P34981; TRHR cells, calcium flux fluo-8, FDSS agonist mode; activation, % at 2 µM; hit rate 0.18% among 360,000; AID 493084; in the data active = activation above about 30%
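TRHR-expressing cells loaded with fluo-8 calcium dye; 23 nL library compound pin-transferred, kinetic FDSS fluorescence (Ex 480/Em 530) recorded about 180 s for agonist-induced calcium release, before a 10 nM TRH EC20 addition for potentiator mode.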
PTHR1 agonist: activates the human parathyroid hormone receptor PTHR1. Q03431. HEK293 GP2 PTHR1 cells, GloSensor cAMP luminescence, 1 h. Potency, µM (doses to about 115 µM), most hits filed as activators. hit rate 0.075% among 410,000. AID 743266; also: nearly all actives have a fitted effect of over 55% in size
Target sequence (Q03431 whole entry, looked up): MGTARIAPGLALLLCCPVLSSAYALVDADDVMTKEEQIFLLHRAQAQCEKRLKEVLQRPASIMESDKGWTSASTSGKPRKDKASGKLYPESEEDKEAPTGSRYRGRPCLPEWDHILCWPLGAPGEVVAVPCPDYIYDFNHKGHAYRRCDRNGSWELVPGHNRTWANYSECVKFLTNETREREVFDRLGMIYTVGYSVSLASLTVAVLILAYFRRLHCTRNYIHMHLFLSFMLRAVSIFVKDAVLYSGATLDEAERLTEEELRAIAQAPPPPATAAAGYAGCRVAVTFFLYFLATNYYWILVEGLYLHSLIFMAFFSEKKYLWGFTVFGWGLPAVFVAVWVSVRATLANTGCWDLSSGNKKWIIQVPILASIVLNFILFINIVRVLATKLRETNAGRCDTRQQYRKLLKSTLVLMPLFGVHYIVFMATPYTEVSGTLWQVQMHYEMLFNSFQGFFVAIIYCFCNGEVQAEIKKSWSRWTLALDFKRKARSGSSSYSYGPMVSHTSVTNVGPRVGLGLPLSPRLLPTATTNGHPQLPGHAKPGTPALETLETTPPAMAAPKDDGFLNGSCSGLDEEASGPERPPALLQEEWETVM
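HEK-293-derived GP2 cells expressing PTHR1 and a GloSensor cAMP reporter, 3,000/well, plated overnight, given luciferin plus IBMX (each 0.5 mM as added) for 1 h at 37 °C, then compound for 1 h at 37 °C. Luminescence was read after 15 min at room temperature.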
TRPML1 ag: agonists of human TRPML1 channel; TRPML1-expressing cells, Ca2+ dye fluorescence, FDSS; hit rate 0.12% among 410,000; activation, % (test concentration not listed); Q9GZU1; in the data active = activation above about 50%; inconclusive = mostly about 30% to 49%
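Agonist activity was taken from a 110 s kinetic Ca2+ dye read on the FDSS after pinning compounds onto TRPML1-DL cells. The cells were seeded at 1,500/well with Tet inducer, incubated about 16 h, then dye-loaded at room temperature.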
Numbers stand for hits; . = inactive; ? = inconclusive; / = no result given; ! = a repeat was not active. Hits are enriched below; roughly 0.93% of the tested compounds scored in any of these assays. Unless noted, calls follow the shape of the dose curve; as a rule, active = well fitted curve in the direction sought with a large enough effect; inconclusive = small, poorly fitted or top-dose-only effect, or another doubt; inactive = no such curve, though single readings can be large; an effect the other way counts as inactive or inconclusive.

SMILES	TRPML1 inh	GLP1R cytotox	TRHR enhancer	TRHR ag	PTHR1 agonist	TRPML1 ag
CC(C)(C)OC(=O)N1CCN(/[N+]([O-])=N/Oc2ccc([N+](=O)[O-])cc2[N+](=O)[O-])CC1	.	/	/	/	/	.
COCC(=O)N(Cc1cc2cc(C)ccc2[nH]c1=O)c1cccc(C)c1C	.	.	.	.	.	.
O=C(Nc1ccccc1)c1ccc(-c2ccccc2Cl)o1	.	.	.	.	.	.
COc1cc2nc(NC3CCN(C)CC3)nc(NC3CCN(C)CC3)c2cc1OC	/	/	/	/	/	.
Cc1cccc(-c2nc(CN3CCN(Cc4cccc(F)c4)CC3)c(C)o2)c1	.	.	31.4	.	.	.
O=S(=O)(Nc1cccnc1)c1cccc2ccccc12	.	/	.	.	/	.
Cc1nc(-c2cccc(F)c2)sc1CCNC(=O)c1ccc(F)c(F)c1	.	.	30	.	.	.
CN(C)c1ccc(C2=Cc3ccccc3C2)cc1	/	/	/	/	/	.
Nc1ccc(Cn2ccc3c4c(N)nc(N)nc4ccc32)cc1	.	7.9µM	/	/	.	.
CCc1ccccc1N(C)C	/	/	/	/	/	.
CN(C)C=Nc1c(Br)cc(Br)c2nonc12	.	.	.	141.3	.	61.8
COc1ccccc1/C=c1/[nH]c(=O)/c(=C\c2ccccc2OC)[nH]c1=O	/	/	/	/	/	.
O=C(C1=NN(c2ccccc2)C2C(=O)N(c3cccc(Cl)c3)C(=O)C12)c1ccccc1 (centres undefined)	.	.	.	41	.	?
COc1ccccc1CNC(=O)C1CCCN(S(=O)(=O)c2cccs2)C1 (centres undefined)	.	.	40	.	.	.
COCCNC(=S)N/N=C(\C)c1cc2ccccc2o1	.	7.94µM	.	.	.	.
CS(=O)(=O)N1CCN(Cc2cc3nc(-c4cccc5[nH]ncc45)nc(N4CCOCC4)c3s2)CC1	/	/	/	/	/	.
Cc1cc(C)c2c(n1)sc1c(O)cc(=O)[nH]c12	.	.	.	.	.	.
CCCS(=O)(=O)N1CCN(S(=O)(=O)c2ccccc2[N+](=O)[O-])CC1	.	.	.	.	.	.
COc1cc(OC)cc(-c2c(-c3cccs3)c3cc(-c4ccc5[nH]ccc5c4)ccc3n2C)c1	.	.	40.5	.	.	.
COc1ccc(C(CC(=O)O)NC(=O)C2CCCCC2)cc1 (centres undefined)	.	.	39.4	.	.	.
CNC(=S)N/N=C/c1cc(C)ccc1C	.	?	.	.	.	.
N=c1oc2c3c4c(cc2cc1C(=O)Nc1ccccc1)CCCN4CCC3	.	.	.	93.5	.	.
CC(C)(C)OC(=O)N1CCC(c2c(C(=O)N3CCN(Cc4ccccc4)CC3)cnn2-c2cccc(Cl)c2)CC1	.	.	.	.	.	92
COc1cc2nc(N3CCCCC3)nc(NC3CCN(C)CC3)c2cc1OC	/	/	/	/	/	.
CCNC(=S)N/N=C/c1cc(C)ccc1C	.	5.6µM	.	.	.	.
SMILES	TRPML1 inh	GLP1R cytotox	TRHR enhancer	TRHR ag	PTHR1 agonist	TRPML1 ag
Cc1cc(C(=O)O)cc(Br)c1N	.	.	.	.	.	.
Cn1c(SCc2ccc(Cl)cc2)nnc1-c1ccc(NC(=O)CCc2ccccc2)cc1	/	/	/	/	/	.
C[n+]1c(/C=C/c2ccc(N)cc2)sc2ccccc21	/	/	/	/	/	.
Fc1ccccc1-c1nc(NC2CCCC2)c2ccccc2n1	.	.	.	.	.	.
CC(C)(C)OC(=O)NC(Cc1ccccc1)C(O)c1ccco1 (centres undefined)	.	/	/	/	/	.
CCN(N=O)c1ccc(/C=C/c2ccnc3ccccc23)cc1	/	/	/	/	/	.
CCCC(=O)Oc1ccc2[nH]c(C(=O)c3cc4ccccc4[nH]3)cc2c1	/	/	/	/	/	.
CCn1nnnc1Sc1nc(C)nc2scc(-c3ccccc3)c12	/	/	/	/	/	.
Cc1cc(C)n(-c2nc3ccccc3nc2N2CCN(C(=O)c3ccc(Cl)cc3)CC2)n1	.	?	30	.	.	.
CCN(CC)C(=O)c1ccc2c(c1)N(Cc1ccccc1)C(=O)CS2=O (centres undefined)	.	.	32.9	.	.	.
COc1ccc(C#Cc2c[nH]c(=O)c3cncnc23)cc1OC	/	/	/	/	/	.
CCOC(=O)c1sc(NC(=O)C2c3ccccc3Oc3ccccc32)c(C(=O)OCC)c1C	.	.	32.5	.	.	.
OCCCc1nc2n(n1)C(c1cccs1)C=C(c1ccccc1)N2 (centres undefined)	/	/	.	41	/	/
C=CCN1C=CC(=CC=C(C#N)C#N)C=C1	.	.	.	46	.	?
CCOc1cc(/C=C\c2[nH]c(=O)[nH]c(=O)c2[N+](=O)[O-])ccc1OC(C)CC (centres undefined)	-71	?	.	.	.	.
Cc1cccc(Cn2cc(S(=O)(=O)c3ccccc3)c(=O)c3cc(F)c(N4CCOCC4)cc32)c1	.	.	37.8	.	.	.
O=C(Oc1ccc(Br)cc1C(=S)N1CCOCC1)c1ccc([N+](=O)[O-])cc1[N+](=O)[O-]	.	.	36	.	.	.
Cc1c(NC(=O)c2nn(C)c(=O)c3ccccc23)c(=O)n(-c2ccccc2)n1C	.	.	/	/	.	.
CC1=NNC(=O)/C1=C\c1cn(-c2ccccc2)nc1-c1cccs1	.	7.94µM	.	.	.	.
CN(C)CCCNC(=O)C(=O)Nc1ccc2c(c1)N(S(=O)(=O)c1cccs1)CCC2	.	.	.	.	.	.
COc1cc(/C=C2\SC(=S)N(NC(=O)c3ccc(O)cc3)C2=O)ccc1O	.	?	.	48	.	?
COc1ccc(S(=O)(=O)Nc2ccc3cn[nH]c3c2)cc1C	.	.	39	.	.	.
Cc1cc(Br)ccc1NC(=O)COC(=O)c1ccccc1OCC(=O)N(C)C	/	/	/	/	/	.
NC(=O)c1ccc(Oc2ccc(Cl)c3ccccc23)c([N+](=O)[O-])c1	.	.	31	.	.	.
CCOC(=O)C1CCN(S(=O)(=O)c2ccc(C)c(C)c2)CC1	.	.	32	.	.	.
SMILES	TRPML1 inh	GLP1R cytotox	TRHR enhancer	TRHR ag	PTHR1 agonist	TRPML1 ag
Cc1cc[n+](CC(=O)c2cccc([N+](=O)[O-])c2)c2ccccc12	/	.	34.2	.	.	/
CCc1cc2c(cc3c(=O)n(CC(=O)NC4CCCCC4)ncn32)s1	.	.	44	.	.	.
O=C(Nc1cnn(Cc2ccc(Cl)cc2Cl)c1)c1noc2c1CCc1ccccc1-2	.	.	.	35	.	.
O=C(N/N=C/c1ccc(OC(F)F)cc1)c1cc[n+]([O-])cc1	.	.	33.7	.	.	.
Cc1ccc2cccc(O)c2n1	/	/	/	/	/	.
N#CCc1nc2ccc(S(=O)(=O)N3CCOCC3)cc2s1	.	.	.	34.9	.	.
COc1ccc2c(n1)Sc1nc3ccccc3nc1N2	.	.	.	90.3	.	82.2
CC(=O)c1cc2ccccc2c2ccccc12	/	/	/	/	/	.

Compound activity from PubChem.
